Measured values as given in PubChem BioAssay.
Active and inactive are the calls of the source.

Assays:
[1] = test system: Plasmodium falciparum Sir2 (PF13_0152, Sir2A); assay: pfSir2 binders on small-molecule microarrays, primary screen, biochemical, small-molecule microarray, 635 nm fluorescence (AID 1098); settings: small-molecule microarray binding, fluorescence 635 nm; higher = more signal;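 also: score merges spot fluorescence intensity with its signal-to-noise ratio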
[2] = small-molecule microarray binders of probe aDKK1, primary screen, biochemical, biotinylated probe, 635/667 nm fluorescence (AID 1099); settings: higher = more signal;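 also: score merges 667nm spot fluorescence with signal to noise across triplicate slides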
[3] = small-molecule microarray binders of probe aCHRDL2, primary screen, biochemical, biotinylated probe, 635/667 nm fluorescence (AID 1100); settings: higher = more signal
[4] = splicing luciferase reporter signal modulators, primary screen, spliceosome inhibition project, cell-based, HEK293, splice +/- reporter (AID 1101); settings: luminescence, 24 h, higher = more signal, called active from +8 up or from −8 down;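 also: HEK293 cells carrying a splicing-competent luciferase reporter gene; test concentration not given here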
[5] = target: Fibroblast growth factor 10 (Homo sapiens) (UniProt O15520); assay: FGF10 binders on small-molecule microarrays, primary screen, biochemical, small-molecule microarray, 635 nm fluorescence (AID 1102); settings: FGF10 binding, fluorescence 635 nm, higher = more signal
Chain of Fibroblast growth factor 10 (Homo sapiens) (O15520 whole entry, looked up): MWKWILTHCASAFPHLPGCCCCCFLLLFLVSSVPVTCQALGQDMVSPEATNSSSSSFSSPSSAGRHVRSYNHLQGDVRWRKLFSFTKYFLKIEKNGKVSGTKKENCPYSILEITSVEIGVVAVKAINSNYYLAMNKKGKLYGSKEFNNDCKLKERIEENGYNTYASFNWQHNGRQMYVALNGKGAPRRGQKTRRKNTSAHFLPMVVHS

[6] = test system: glycogen synthase kinase-3 (GSK3A per assay name; protocol says GSK3B); assay: GSK3 binders on small-molecule microarrays, primary screen, biochemical, small-molecule microarray, 635 nm fluorescence, GSK3A (AID 1103); settings: small-molecule microarray binding, fluorescence 635 nm; higher = more signal; also: the record names both GSK3A and GSK3B
[7] = target: Epidermal growth factor receptor (Homo sapiens) (UniProt P00533); assay: EGFR binders on small-molecule microarrays, primary screen, biochemical, small-molecule microarray, 635 nm fluorescence (AID 1104); settings: EGFR binding, higher = more signal;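 also: score merges 667 nm emission intensity with spot signal to noise over triplicate slides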
Chain of Epidermal growth factor receptor (Homo sapiens) (P00533 whole entry, looked up): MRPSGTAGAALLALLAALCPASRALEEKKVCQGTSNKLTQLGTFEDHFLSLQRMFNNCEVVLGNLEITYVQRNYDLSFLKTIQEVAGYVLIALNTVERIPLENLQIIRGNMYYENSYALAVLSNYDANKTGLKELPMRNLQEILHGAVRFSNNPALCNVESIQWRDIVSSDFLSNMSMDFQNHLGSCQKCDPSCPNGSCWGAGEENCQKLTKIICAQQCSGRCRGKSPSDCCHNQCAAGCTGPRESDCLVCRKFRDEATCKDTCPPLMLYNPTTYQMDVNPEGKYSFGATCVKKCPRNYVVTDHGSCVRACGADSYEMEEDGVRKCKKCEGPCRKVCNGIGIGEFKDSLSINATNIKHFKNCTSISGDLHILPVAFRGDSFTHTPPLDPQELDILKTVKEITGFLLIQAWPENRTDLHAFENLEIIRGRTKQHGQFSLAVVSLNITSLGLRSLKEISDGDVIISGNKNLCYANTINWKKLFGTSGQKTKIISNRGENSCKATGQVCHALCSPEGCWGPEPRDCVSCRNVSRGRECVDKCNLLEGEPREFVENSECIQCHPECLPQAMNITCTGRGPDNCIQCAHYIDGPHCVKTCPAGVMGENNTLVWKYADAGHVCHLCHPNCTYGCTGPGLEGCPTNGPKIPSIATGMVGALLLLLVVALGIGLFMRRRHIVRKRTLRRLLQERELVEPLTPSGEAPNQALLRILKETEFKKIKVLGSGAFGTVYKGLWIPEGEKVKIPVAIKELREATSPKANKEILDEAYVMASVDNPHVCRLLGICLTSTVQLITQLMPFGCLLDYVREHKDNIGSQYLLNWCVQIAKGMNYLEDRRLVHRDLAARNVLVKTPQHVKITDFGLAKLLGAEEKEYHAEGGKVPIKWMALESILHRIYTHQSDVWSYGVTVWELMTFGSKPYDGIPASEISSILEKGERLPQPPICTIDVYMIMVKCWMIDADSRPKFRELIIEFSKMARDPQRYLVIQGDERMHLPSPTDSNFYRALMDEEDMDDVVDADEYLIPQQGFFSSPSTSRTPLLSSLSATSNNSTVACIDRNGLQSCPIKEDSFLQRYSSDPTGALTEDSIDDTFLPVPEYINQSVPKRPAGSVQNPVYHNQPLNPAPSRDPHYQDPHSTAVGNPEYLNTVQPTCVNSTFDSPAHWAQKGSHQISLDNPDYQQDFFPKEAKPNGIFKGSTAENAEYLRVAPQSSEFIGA

[8] = target: Follistatin-related protein 3 (Homo sapiens) (UniProt O95633); assay: FSTL3 binders on small-molecule microarrays, primary screen, biochemical, small-molecule microarray, 635 nm fluorescence (AID 1105); settings: FSTL3 binding, higher = more signal;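 also: score merges emission near 667 nm and signal to noise per printed spot across three slides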
Chain of Follistatin-related protein 3 (Homo sapiens) (O95633 whole entry, looked up): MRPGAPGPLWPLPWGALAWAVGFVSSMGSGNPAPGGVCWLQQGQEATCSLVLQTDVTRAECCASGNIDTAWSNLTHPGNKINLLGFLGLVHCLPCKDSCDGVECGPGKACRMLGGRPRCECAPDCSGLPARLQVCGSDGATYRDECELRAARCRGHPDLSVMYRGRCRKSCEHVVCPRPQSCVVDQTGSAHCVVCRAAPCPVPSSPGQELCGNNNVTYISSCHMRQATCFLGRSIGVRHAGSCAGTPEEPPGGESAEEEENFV

[9] = target: Dickkopf-related protein 1 (Homo sapiens) (UniProt O94907); assay: DKK1 binders on small-molecule microarrays, primary screen, biochemical, small-molecule microarray, 635 nm fluorescence scan (AID 1106); settings: DKK1 binding, higher = more signal;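 also: score merges emission near 667 nm with signal to noise over three replicate slides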
Chain of Dickkopf-related protein 1 (Homo sapiens) (O94907 whole entry, looked up): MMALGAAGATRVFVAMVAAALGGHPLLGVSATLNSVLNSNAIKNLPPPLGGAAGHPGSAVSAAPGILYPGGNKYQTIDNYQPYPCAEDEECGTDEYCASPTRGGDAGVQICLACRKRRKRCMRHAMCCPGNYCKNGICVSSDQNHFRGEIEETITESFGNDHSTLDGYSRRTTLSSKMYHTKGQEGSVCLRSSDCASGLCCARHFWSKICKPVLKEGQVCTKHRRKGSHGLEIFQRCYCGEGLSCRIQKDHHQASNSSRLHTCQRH

[10] = test system: Inhibin beta A chain (activin A); assay: INHBA (activin A) binders on microarrays, primary screen, biochemical, small-molecule microarray, 635 nm fluorescence scan (AID 1107); settings: small-molecule microarray binding, higher = more signal;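 also: mouse activin A protein probed at 4.33 µg/mL on printed slides; score merges bound-protein fluorescence near 667 nm with spot signal-to-noise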
[11] = test system: Human papillomavirus type 1a protein E7 (residues 44-93); assay: HPV1a E7 fragment binders on microarrays, primary screen, biochemical, small-molecule microarray, residues 44-93, 635 nm fluorescence (AID 1108); settings: small-molecule microarray binding, fluorescence 635 nm; higher = more signal;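 also: E7 fragment applied at 1 µg/mL in TBST for 1 h at 4 C; score combines spot fluorescence with its signal to noise ratio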
[12] = modulators of HCV replicon luciferase signal, primary screen, HCV replication inhibitor project, Huh7 cells, luciferase reporter (AID 1109); settings: 48 h, higher = more signal;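 also: huh7 hepatoma cells harbouring a luciferase neomycin HCV replicon reporter; luciferase luminescence as measure of HCV replicon replication; test concentration not given here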
[13] = target: Left-right determination factor 2 (Homo sapiens) (UniProt O00292); assay: LEFTY2 binders on small-molecule microarrays, primary screen, biochemical, small-molecule microarray, 635 nm fluorescence scan (AID 1110); settings: LEFTY2 binding, higher = more signal
Chain of Left-right determination factor 2 (Homo sapiens) (O00292 whole entry, looked up): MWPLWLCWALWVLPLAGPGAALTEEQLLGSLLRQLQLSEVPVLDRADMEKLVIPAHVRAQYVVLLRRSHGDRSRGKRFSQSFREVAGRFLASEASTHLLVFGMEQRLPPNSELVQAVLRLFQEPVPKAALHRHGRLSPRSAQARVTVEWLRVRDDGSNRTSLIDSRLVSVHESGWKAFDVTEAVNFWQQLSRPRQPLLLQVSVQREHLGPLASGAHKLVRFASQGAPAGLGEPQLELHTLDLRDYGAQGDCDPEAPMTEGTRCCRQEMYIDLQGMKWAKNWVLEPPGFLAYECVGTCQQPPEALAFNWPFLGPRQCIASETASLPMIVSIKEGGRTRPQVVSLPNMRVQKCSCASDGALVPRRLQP

[14] = target: Calmodulin-1 (Homo sapiens) (UniProt P0DP23); assay: CALM1 binders on microarrays, EGTA buffer, profiling panel, biochemical, small-molecule microarray, Cy5-labelled CALM1 (AID 1111); settings: Cy5-CALM1 binding fluorescence, higher = more signal;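 also: labelled calmodulin applied in Tris saline Tween buffer holding calcium plus EGTA and DTT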
[15] = target: Calmodulin-1 (Homo sapiens) (UniProt P0DP23); assay: calcium-bound CALM1 binders on microarrays, profiling panel, artefact control for SMM control-protein annotation, biochemical, small-molecule microarray, Cy5-labelled CALM1, plus calcium (AID 1112); settings: Cy5-CALM1 binding fluorescence, higher = more signal;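 also: score merges spot fluorescence with signal to noise from triplicate slides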
[16] = small-molecule microarray binders of probe aWnt5a, primary screen, biochemical, biotinylated probe, 635/667 nm fluorescence (AID 1113); settings: higher = more signal;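 also: score merges 667 nm fluorescence intensity with signal-to-noise per printed feature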
[17] = small-molecule microarray binders of probe aShh, primary screen, biochemical, biotinylated probe, 635/667 nm fluorescence (AID 1114); settings: higher = more signal;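 also: probe is biotin-labelled aShh protein from a stem cell growth factor screen; measures binding of labelled protein to compounds printed on the slide; score merges feature fluorescence at 667 nm with signal-to-noise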
[18] = small-molecule microarray binders of probe aNog, primary screen, biochemical, biotinylated probe, 635/667 nm fluorescence (AID 1115); settings: higher = more signal;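 also: probe is biotinylated aNog protein used at 0.15 µg/mL for 1 h at 4 C; z-score combines 667 nm fluorescence of each spot with its signal to noise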
[19] = target: Torsin-1A-interacting protein 1 (Homo sapiens) (UniProt Q5JTV8); assay: LAP1 binders from COS7 cell lysate, primary screen, small-molecule microarray, 635/667 nm fluorescence (AID 1116); settings: COS7-hLAP1 lysate binding, 635 nm fluorescence, higher = more signal
Chain of Torsin-1A-interacting protein 1 (Homo sapiens) (Q5JTV8 whole entry, looked up): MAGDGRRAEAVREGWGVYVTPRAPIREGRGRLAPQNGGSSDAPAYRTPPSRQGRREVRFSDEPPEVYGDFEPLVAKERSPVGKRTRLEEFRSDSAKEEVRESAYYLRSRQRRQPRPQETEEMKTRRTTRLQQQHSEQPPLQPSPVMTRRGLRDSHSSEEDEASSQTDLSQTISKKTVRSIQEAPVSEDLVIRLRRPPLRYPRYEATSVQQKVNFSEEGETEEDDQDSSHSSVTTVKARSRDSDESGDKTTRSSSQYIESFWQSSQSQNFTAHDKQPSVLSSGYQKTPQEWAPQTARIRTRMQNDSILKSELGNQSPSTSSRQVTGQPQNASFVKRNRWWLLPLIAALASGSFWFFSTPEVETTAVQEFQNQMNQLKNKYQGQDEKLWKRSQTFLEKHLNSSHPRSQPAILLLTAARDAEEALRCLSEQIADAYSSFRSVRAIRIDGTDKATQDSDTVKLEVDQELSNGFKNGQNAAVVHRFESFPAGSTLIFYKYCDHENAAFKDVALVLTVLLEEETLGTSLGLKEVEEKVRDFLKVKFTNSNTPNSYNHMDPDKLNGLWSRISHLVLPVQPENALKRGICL

[20] = target: Alpha-bungarotoxin (Bungarus multicinctus) (UniProt P60615); assay: alpha-bungarotoxin binders on microarray, profiling panel, artefact control for SMM control protein annotation, biochemical, small-molecule microarray, Alexa647 label, 635/667 nm fluorescence (AID 1117); settings: alpha-BTX-A647 binding fluorescence, higher = more signal
Chain of Alpha-bungarotoxin (Bungarus multicinctus) (P60615 whole entry, looked up): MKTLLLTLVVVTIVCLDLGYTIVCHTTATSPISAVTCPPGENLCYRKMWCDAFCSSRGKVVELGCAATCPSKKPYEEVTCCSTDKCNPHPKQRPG

| SMILES | composite z-score [1] | composite z-score [2] | composite z-score [3] | z-score [4] | composite z-score [5] | composite z-score [6] | composite z-score [7] | composite z-score [8] | composite z-score [9] | composite z-score [10] | composite z-score [11] | z-score [12] | composite z-score [13] | composite z-score [14] | composite z-score [15] | composite z-score [16] | composite z-score [17] | composite z-score [18] | composite z-score [19] | composite z-score [20] |
| --- | --- | --- | --- | --- | --- | --- | --- | --- | --- | --- | --- | --- | --- | --- | --- | --- | --- | --- | --- | --- |
| O=C(OCCF)C1=CCC(c2cccc(Cl)c2)O1 (stereo not given) | -0.229 | -0.0052 | -0.325 | -0.824 (inactive) | 0.0899 | 0.644 | 0.119 | 0.151 | -0.183 | 0.44 | 0.628 | -0.0162 | 0.15 | 0.0307 | 0.164 | -0.169 | -0.0769 | -0.0784 | 1.53 | 0.775 |
| C=C[C@H](C)[C@@H](O)c1ccc(O)c2ccccc12 | 1.43 | -0.302 | -0.0488 | -0.0352 (inactive) | -0.152 | -0.61 | -0.775 | -0.189 | 0.0078 | 1.28 | -0.899 | -2 | -0.187 | -1.15 | -0.975 | -0.175 | -0.221 | -0.689 | -0.438 | 0.465 |
| Cc1ccc(S[C@]2(C(=O)NC3CC3)CC(=O)N(Cc3ccccc3)[C@@H]2c2ccc(CO)cc2)cc1 | 0.325 | 0.224 | 0.892 | -0.61 (inactive) | -0.829 | -0.414 | -0.679 | -0.217 | 0.539 | 0.194 | -0.269 | -0.921 | -1.19 | -0.274 | 0.176 | -0.197 | -0.237 | 0.314 | 1.39 | 0.848 |
| COCCOC(=O)N1C(=O)[C@@]2(c3cc(C#CCCO)ccc31)[C@H](C(=O)NC[C@H](O)c1ccccc1)[C@H]1C(=O)O[C@H](c3ccccc3)[C@H](c3ccccc3)N1[C@@H]2c1ccc(O)cc1 | 0.0479 | -0.194 | 0.146 | -0.267 (inactive) | 0.518 | -0.417 | -0.243 | 0.599 | 0.165 | -0.0769 | 0.727 | -0.485 | -0.186 | 0.302 | 0.262 | -0.0519 | -0.416 | -0.0784 | 1.11 | 0.476 |
| COCCOC(=O)N1C(=O)[C@@]2(c3ccccc31)[C@H](C(=O)Nc1nc3ccccc3s1)[C@H]1C(=O)O[C@H](c3ccccc3)[C@H](c3ccccc3)N1[C@@H]2c1ccc(OCCO)cc1 | 1.11 | 0.186 | 0.54 | -0.128 (inactive) | 1.26 | 1.3 | 0.331 | 1.11 | 0.427 | 0.464 | 1.37 | -2.05 | 0.382 | 1.31 | 0.773 | 0.135 | -0.0626 | 0.544 | 0.96 | 1.6 |
| COc1ccc(C(O)C2C=CC3C(=O)N(C)C(=O)C3N2Nc2ccccc2)cc1OCc1ccccc1 (stereo not given) | 1.1 | 0.679 | 0.85 | 0.89 (inactive) | 0.868 | 0.841 | 0.165 | 0.814 | -0.0523 | 0.152 | 1.43 | -0.685 | 0.195 | 1.52 | 0.519 | -0.0529 | -0.221 | 0.289 | 1.25 | 1.79 |
| CC(C)C(=C=CC[C@@H](O)c1ccccc1OCCO)C[C@@H](O)c1ccccn1 | 1.52 | -0.235 | -0.448 | 0.446 (inactive) | 1.05 | 0.556 | 0.141 | 0.425 | 0.34 | 0.715 | 0.752 | -1.14 | 0.28 | -0.178 | -0.34 | -0.0751 | -0.0553 | -0.158 | -0.221 | 0.125 |
| COCCOC(=O)N1C(=O)[C@@]2(c3cc(C#CCNC(N)=O)ccc31)[C@H](c1ccc(O)cc1)N1[C@H](c3ccccc3)[C@H](c3ccccc3)OC(=O)[C@H]1[C@@H]2C(=O)NC[C@H](O)c1ccccc1 | 0.193 | 0.614 | 0.689 | 0.716 (inactive) | 1.05 | 0.727 | 0.222 | 1.34 | 1.52 | 0.342 | 0.83 | -0.703 | 0.952 | 0.288 | 0.0058 | 0.0026 | -0.119 | -0.287 | 1.1 | 0.834 |
| CC(C)(C)OC(=O)CC[C@]1(C(=O)N2CCCCC2)N=C(c2ccc(OCCCO)cc2)O[C@H]1c1ccccc1N=[N+]=[N-] | 0.668 | 0.639 | 0.869 | -1.37 (inactive) | 0.968 | 0.736 | 0.6 | 0.81 | -0.135 | 1.34 | 1.43 | 0.6 | 0.376 | 2.25 | 1.38 | 0.152 | -0.385 | 0.207 | 1.47 | 0.823 |
| CCCC[C@@H]1C[C@H]1[C@@H](NC(=O)c1ccc(-c2ccccc2)cc1)c1ccc(-c2ccccc2)cc1 | -0.508 | 0.126 | 0.0604 | -2.88 (inactive) | 0.259 | 0.127 | 1.21 | 1.39 | 1.01 | 1.35 | 0.511 | -0.787 | 0.848 | 0.212 | -0.836 | -0.0459 | 1.37 | -0.435 | 0.285 | 0.364 |
| COC(=O)C(CC#Cc1ccc2c(c1)[C@]1(C(=O)N2)[C@H](C(=O)NC[C@H](O)c2ccccc2)[C@H]2C(=O)O[C@H](c3ccccc3)[C@H](c3ccccc3)N2[C@@H]1c1ccc(OCCO)cc1)C(=O)OC | 1.71 | 1.61 | 0.0724 | 0.0839 (inactive) | 1.3 | 1.3 | 0.767 | 1.46 | 1.14 | 1.21 | 1.45 | -1.95 | 0.696 | 1.5 | 1.1 | 0.174 | 0.986 | 0.945 | 0.053 | 2.23 |
